The list is not random: actives were taken first. Their share in the collection is about 8.6%.
Lassa entry: qHTS for Inhibitors of binding or entry into cells for Lassa Virus. AID 720533, 2013. hit rate 4.1% among 18,000. Lassa virus pseudotyped entry inhibition, cell-based qHTS. Potency, µM (titrated, usually from 49.2 µM), usual class: inhibitors
Marburg entry: qHTS for Inhibitors of binding or entry into cells for Marburg Virus; AID 720532, 2013; Potency, µM (series often up to 49.2 µM), most hits filed as inhibitors; Marburg virus pseudotype entry/binding inhibition, cell-based; hit rate 6.5% among 18,000
Of the large screens only hits and unclear results are named; the others gave an inactive call; ! = not active in a repeat. Calls come from the whole dose curve; tested in HEK293 cells.

COC(=O)C1=C(C)NC(C)=C(C(=O)OCCN2CCN(C(c3ccccc3)c3ccccc3)CC2)C1c1cccc([N+](=O)[O-])c1 (centres undefined)	Lassa entry 22µM, Marburg entry 13µM
C[C@]12CCC3c4ccc(O)cc4CCC3[C@@H]1CCC2=O (some centres undefined)	none
Cc1ccccc1-n1c(C)nc2ccccc2c1=O	Lassa entry inconclusive
C=CCN=C1N[C@@H](c2ccccc2)[C@H](C(=O)OC)[C@@H](C)N1CC	none
COC(=O)[C@H]1O[C@@H](c2cc(OC)c(C)c(OC)c2O)[C@H](C)[C@@H](O)[C@@H]1C	none (no result: Lassa entry)
CCOC(=O)C=C1CN(Cc2ccc(OC)cc2)S(=O)(=O)c2ccccc21	Marburg entry inconclusive
O=C(Nc1ccc(Br)cc1)c1cc(Br)c(Br)s1	Lassa entry inconclusive
C=CCOCCC=C1c2ccccc2[C@@H](OC)[C@@H]1C	none
CC(=O)O[C@H]1C[C@H](O[C@H]2[C@@H](O)C[C@H](O[C@H]3[C@@H](O)C[C@H](OC4CC[C@@]5(C)[C@H](CC[C@@H]6[C@@H]5CC[C@]5(C)[C@@H](C7=CC(=O)OC7)CC[C@]65O)C4)O[C@@H]3C)O[C@@H]2C)O[C@H](C)[C@H]1O[C@@H]1O[C@H](CO)[C@@H](O)[C@H](O)[C@H]1O (some centres undefined)	Lassa entry 25µM, Marburg entry 5.6µM
C#CCN1C(=O)CC[C@@]23C1=NC(C(=O)OC)=C(C(=O)OC)[C@@H]2N(C)c1ccccc13	none
COc1cccc(-c2cc(=O)c3cc(NC(=O)c4ccccc4)ccc3[nH]2)c1	Lassa entry inconclusive, Marburg entry 7.1µM
CC[N+](CC)(CCCNC1=CC(=O)C(NCCC[N+](CC)(CC)Cc2ccccc2)=CC1=O)Cc1ccccc1	none
CC(=O)O[C@H]1C[C@@H](O[C@@H]2[C@H](C)O[C@H](O[C@@H]3[C@H](C)O[C@H](O[C@@H]4CC[C@@]5(C)[C@@H](CC[C@]6(C)[C@]5(C)C[C@H](O)[C@]5(C)[C@@H](C7=CC(=O)OC7)CC[C@@]56O)C4)C[C@@H]3O)C[C@@H]2O)O[C@@H](C)[C@H]1O[C@H]1O[C@@H](CO)[C@@H](O)[C@@H](O)[C@@H]1O	Lassa entry 0.89µM, Marburg entry 0.89µM
O=C1N(Cc2ccccc2C(F)(F)F)c2ccccc2[C@@]12O[C@H](COc1ccccc1)CC1=C2CCC1	none
Fc1ccccc1-c1nc(-c2ccccc2)oc1NCc1ccccc1	none
C=CCN1c2ccccc2[C@]23CCC(=O)N(CCc4ccccn4)C2=NC(C(=O)OC)=C(C(=O)OC)[C@H]13	none
CN1CCN(CCC(=O)N2c3ccccc3Sc3ccc(C(F)(F)F)cc32)CC1	Lassa entry inconclusive, Marburg entry 16µM
COC(=O)[C@@]12Cc3ccccc3[C@H]1C[C@H](C)[C@@H](C)N2C(=O)C(F)(F)F	none
CC1=C(C(=O)Nc2cc(Cl)c3[nH]ncc3c2)C(c2ccc(C(F)(F)F)cc2)CC(=O)N1 (centres undefined)	none
CCC[C@H]1CN(c2ccccc2)C(=O)[C@H]1CC(=O)Nc1ccccc1	none
CC(=O)[C@@]1(O)[C@H](O)CC2C3CCC4CC(O)CC[C@]4(C)C3CC[C@@]21C (some centres undefined)	none
C/C=C/c1ccc(O)c(OC)c1	none
C=C[C@H]1CCC=C2C(=O)CCC[C@H]21	none
C1CCC(NC(=NC2C3CC4CC(C3)CC2C4)N2CCOCC2)CC1 (centres undefined)	Lassa entry inconclusive, Marburg entry 14µM
CCCCCCCCOc1ccc(C(=O)c2ccccc2)c(O)c1	none
C=C(CCN1C=C(C(C)=O)C(c2ccccc2)NC1=O)c1ccccc1 (centres undefined)	Marburg entry inconclusive
C[C@@]12CC[C@H](O)C[C@@H]1CC[C@H]1[C@H]2CC[C@@]2(C)[C@@H](C3=CC(=O)OC3)CC[C@]12O	Lassa entry 0.891µM, Marburg entry 1µM
CCOC(=O)Nc1ccc2c(c1)N(C(=O)CCN1CCOCC1)c1ccccc1S2	none
COC(=O)C1=C(C(=O)OC)[C@@H]2N(Cc3ccccc3)c3ccccc3[C@@]23C[C@@H](CO)N(C(=O)CC(C)C)C3=N1	none
CC(C)=CCN1CC[C@]2(C)c3cc(O)ccc3C[C@H]1[C@H]2C	Marburg entry inconclusive
C=CC[C@@H]1C=C[C@@H](Oc2ccc(OC)cc2)[C@H](CO)O1	none
COc1ccc([C@]23Cc4ccccc4[C@H](O2)C2=C(CC4(CCCCC4)OC2=O)O3)cc1	none
COc1cc2oc(=O)cc(-c3ccc(-c4cccc(N)c4)cc3)c2c(OC)c1OC	Marburg entry inconclusive
CCN(CCCc1ccccc1)CCCc1ccccc1	Lassa entry inconclusive, Marburg entry 8.9µM
O[C@H]1CN(Cc2cccs2)[C@@H](c2ccccc2)C[C@H]1n1cc(-c2ccc(F)cc2)nn1	none
C(=C\c1ccccc1)/CN1CCN(C(c2ccccc2)c2ccccc2)CC1	none
O=c1c2ccccc2[se]n1-c1ccccc1	Lassa entry 25.1µM!, Marburg entry 22.4µM!
CC(C)(O)C1O[C@H]2CC[C@@]3(C)[C@@](O)(CC[C@H]4Cc5c([nH]c6ccccc56)[C@@]43C)C2=CC1=O (some centres undefined)	Lassa entry 32µM!, Marburg entry inconclusive
CCCCCCCCN[C@@H](C)[C@H](O)c1ccc(SC(C)C)cc1	Marburg entry 11µM
CCOC(=O)C1=CN(CCCc2cn(Cc3ccccc3)nn2)C(=O)NC1c1ccccc1 (centres undefined)	none
C=CCO[C@@H](Cn1ccnc1)c1ccc(Cl)cc1Cl	none
CCCCCC(=O)N1C[C@@H](n2cc(-c3ccc(F)cc3)nn2)[C@H](O)C[C@H]1c1ccc(C)cc1	Marburg entry inconclusive
CCOC(=O)C1=CN(CCNC(=O)OC(C)(C)C)C(=O)NC1c1ccccc1 (centres undefined)	none
c1ccc(C2(c3ccccc3)CC2C2=NCCN2)cc1 (centres undefined)	none
COc1ccc(COc2cc(-c3cccc(OC)c3)nc3ccc(NC(=O)c4ccc(Cl)cc4)cc23)cc1	none
C[C@]12CCC3C(CC[C@]4(O)C[C@@H](O)CC[C@]34C=O)[C@@]1(O)CC[C@@H]2C1=CC(=O)OC1 (some centres undefined)	Lassa entry 1µM, Marburg entry inconclusive
Fc1ccc(-c2ncn(C3CCNCC3)c2-c2ccnc(Oc3ccc(F)c(F)c3)n2)cc1	Lassa entry inconclusive, Marburg entry 3.5µM
CCCCCC1C(=O)O[C@H](C)[C@@H](NC(=O)c2cccc(NC=O)c2O)C(=O)OC(C)C1OC(=O)CC(C)C (some centres undefined)	Lassa entry inconclusive, Marburg entry 0.1µM
O=C(Nc1ccc(Br)cc1)c1cccc(S(=O)(=O)Nc2ccc(Br)cc2)c1	Lassa entry 22.4µM, Marburg entry inconclusive
Nc1ncn([C@@H]2O[C@H](CO)[C@@H](O)[C@H]2O)c(=O)n1	Lassa entry 6.3µM, Marburg entry inconclusive
Oc1ccc2c3c1O[C@H]1c4c(c5ccccc5n4Cc4ccccc4)C[C@]4(O)[C@H](C2)N(CC2CC2)CC[C@@]314	Lassa entry 16µM, Marburg entry 11µM
CN(Cc1cnc2ccccn12)C1CCN(c2cccc(NC(=O)c3cccnc3)c2)CC1	none
COC(=O)C1=C(C)N(Cc2ccccc2)C(=O)NC1c1ccco1 (centres undefined)	none
CC(=O)c1ccc2c(c1)N(CCCN1CCN(CCO)CC1)c1ccccc1S2	Lassa entry 28µM, Marburg entry 10µM
O=C1/C(=C\c2ccccc2)C[C@@]2(O)[C@H]3Cc4ccc(O)c5c4[C@@]2(CCN3CC2CC2)[C@H]1O5	Lassa entry 4µM, Marburg entry inconclusive
COC(=O)C1=C(C)N(CC2CC2)C(=O)NC1CCc1ccccc1 (centres undefined)	none
O=C(O)Cc1ccccc1Oc1ccc(Cl)cc1Cl	none
CC(C)=CCC1=C(O)c2ccccc2C(=O)C1=O	Lassa entry inconclusive, Marburg entry 5µM
CCCC[C@H]1CN2[C@H](c3ccc(Br)cc3)[C@H](C)CC[C@H]2C(=O)O1	none
COC(=O)c1cc(CNC(=O)c2cccc(F)c2)cc(NC(=O)c2ccccc2OC)c1	Lassa entry inconclusive, Marburg entry 141µM
C=CCN1c2ccccc2[C@]23CCC(=O)N(CC4CC4)C2=NC(C(=O)OC)=C(C(=O)OC)[C@H]13	none
C=CC(=O)Nc1cc2c(Nc3ccc(F)c(Cl)c3)ncnc2cc1OCCCN1CCOCC1	Lassa entry inconclusive, Marburg entry 7.1µM
N[C@@H](Cc1ccc(O)cc1)C(=O)O	none

Bioassay records as filed in PubChem BioAssay.
